Where “and” joins values, the source holds several entries; their conditions need not be identical. Equal entries are not always repeated. About 83,000 compounds went through this panel and 20% of them were active in at least one assay; those are over-represented in the sample as a whole.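 Interpretation: 100, growth as untreated; towards 0, rising growth inhibition; 0, no net growth; 0 to -100, cell death. Compounds scoring below 10 were considered active.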 Calls of active or inactive are those of the source.
These molecules were tested on MDA-MB-468 breast (assay: NCI-60 one-dose screen, 48 h (100 = growth as untreated, 0 = no growth, -100 = all killed)). Details: 10 µM unless noted.
`CC1(C)C(=NO)C(C)(C)C1=NO` was tested, and the growth was 103% (inactive). In the case of `CC12CCCC(CC(=O)c3[nH]c4ccccc4c31)C2` (stereo not given), the growth is reported as -47.5% (active). `COc1cc(/C=N/n2cnc3oc(-c4ccccc4)cc3c2=N)cc(CN2CCOCC2)c1O` was tested, and the growth was 83.2% (inactive). `Fc1ccc([C@@H]2CCNC[C@H]2COc2ccc3c(c2)OCO3)cc1` was tested, and the growth was 36.1% (inactive). For `CCN(CC)P(=O)(N(CC)CC)N(CCCSC/C=C(\C)CC/C=C(\C)CCC=C(C)C)CCCN1CCN(C)CC1`, the growth was 92.4% (inactive). With `CCCCc1ccc(NC(=O)N(CCCl)N=O)cc1` the growth was 91.4% (inactive). `COc1cc2nc(-c3ccc(Cl)cc3)cc(OCCCN3CCC(O)CC3)c2cc1OC` was tested, and the growth was 52.9% (inactive). In the case of `O=S(=O)(NCCNc1nccc(-c2c(-c3cccc(F)c3)nc3occn23)n1)c1ccc(Br)cc1`, the growth is reported as 67.7% (inactive). With `Clc1cccc(Cl)c1C1CSc2ccccc2N=C1c1ccccc1` (stereo not given) the growth was 80.3% (inactive). `COc1ccc(Nc2ncc(C#N)c(NCCCNC(=O)C3CCC3)n2)cc1` was tested, and the growth was 43% (inactive). With `COc1cc(/C=C2\SC(=O)NC2=O)ccc1OCC(=O)Nc1ccc(C(=O)/C=C/c2cc3ccccc3nc2Cl)cc1` the growth was 61.4% (inactive). `COc1ccc2c(c1)c(CC(=O)NCCOCCOCC(=O)Nc1ccc(OC)c(C(N)=O)c1O)c(C)n2C(=O)c1ccc(Cl)cc1` was tested, and the growth was 88.6% (inactive). For `O=C(Cc1ccccc1Nc1c(Cl)cccc1Cl)NN1C(=O)/C(=C/c2ccc(Br)cc2)SC1=S`, the growth was 97% (inactive). For `CCCCCCCCCCCCSC(=NC)NC`, the growth was -9.65% (active) and 32.3% (inactive). With `COc1cc(C(=O)Nc2ccc(-c3nc4ccccc4[nH]3)cc2)cc(OC)c1OC` the growth was 6.62% (active). `CCCCCCN(CCCCCC)C(=N)c1ccnc2ccccc12` was tested, and the growth was 12.5% (inactive). In the case of `COC(=O)[C@]12CC[C@@H](C(C)=O)[C@@H]1[C@H]1CC[C@@H]3[C@@]4(C)C/C(=C/c5cccnc5)C(=O)C(C)(C)[C@@H]4CC[C@@]3(C)[C@]1(C)CC2`, the growth is reported as 55.7% (inactive). With `O=C1Cc2c(sc3c(F)cccc23)C(c2ccccc2[N+](=O)[O-])N1` (stereo not given) the growth was 86.9% (inactive). For `c1ccc2nc(-c3ccc4ccccc4n3)ccc2c1`, the growth was 78.9% (inactive). In the case of `COc1ccc(C(=O)/C=C/c2cc(-c3ccc(OC)c(OC)c3)n[nH]2)cc1OC`, the growth is reported as -71.6% (active). With `CS(=O)(=O)c1ccc(-c2cnc3ccc(-c4cccc(S(C)(=O)=O)c4)nn23)cc1` the growth was 6.54% (active). In the case of `CC1(C)Cc2c(cn(Cc3ccccc3)c2-c2ccccc2)-c2oncc21`, the growth is reported as 88.5% (inactive). With `COC(=O)Nc1ccc2ccc3c(NC(=O)OC)ccc4ccc1c2c43` (tested in a mixture with another compound) the growth was 40.9% (inactive). In the case of `Cc1ccc(S(=O)(=O)Nc2sccc2-c2nc(-c3ccccc3)no2)cc1`, the growth is reported as 97.7% (inactive). With `CN(Cc1cnc2nc(N)nc(N)c2n1)c1ccc(C(=O)NC(CCC(=O)O)C(=O)O)cc1` (stereo not given) the growth was 6.99% (active). In the case of `Cc1ccccc1CNc1ccc(N2CCOCC2)cc1`, the growth is reported as 97.8% (inactive). For `c1ccc(-c2n(Cc3ccc4ccccc4n3)cc[n+]2Cc2ccc3ccccc3n2)cc1`, the growth was -12.3% (active). In the case of `Cc1c(CN)cc(-c2ccc(Cl)cc2)n1-c1ccccc1`, the growth is reported as 18.7% (inactive). In the case of `Nc1c(C(=O)Nc2cccc(C(F)(F)F)c2)sc2nc3c(cc12)CCCCCC3`, the growth is reported as -24.9% (active). With `C=COC(=O)CCOCC(CC)CCCC` (stereo not given) the growth was 104% (inactive). For `COc1ccc(-c2cc(-c3cccc4ccccc34)n3c(n2)nc2ccccc23)cc1`, the growth was 52.4% (inactive). With `CC(C)(C)[Si](C)(C)OC1[C@@H](CNC(=O)NC(=O)NC(N)=O)O[C@@H](n2cnc3c(NC(=O)Nc4ccccc4)ncnc32)[C@H]1O[Si](C)(C)C(C)(C)C` (stereo not given in full) the growth was 99.1% (inactive). For `O=C(OCC(O)(CO)C(=O)NC12CC3CC(CC(C3)C1)C2)c1ccc(Cl)cc1` (stereo not given), the growth was 100% (inactive). For `COc1ccccc1N1CCN(C2=CC(=O)C(C)=C(C)C2=O)CC1`, the growth was 85.8% (inactive). `C=C1CCC[C@]2(C)CCC[C@H](C)[C@@H](OC(C)=O)[C@@H]3OC(=O)C(=C)[C@@H]3C[C@H]1O2` was tested, and the growth was 31.8% (inactive). `CCn1c(SCC(=O)Nc2cccc(C(=O)/C=C/c3ccc(Br)cc3)c2)nc2ccccc2c1=O` was tested, and the growth was 86.6% (inactive). `CC1(C)OC2C(COC(c3ccccc3)(c3ccccc3)c3ccccc3)OC(c3c[nH]c4c(N)ncnc34)C2O1` (stereo not given) was tested, and the growth was 30% (inactive). With `COc1ccc2c(c1)C/C(=C\c1cc(-c3ccc4c(c3)OCO4)n[nH]1)C2=O` the growth was 37.8% (inactive). `Nc1n[nH]c2ccc([C@@H]3Nc4ccc5[nH]ncc5c4[C@H]4C5C=CC(C5)[C@@H]34)cc12` (stereo not given in full) was tested, and the growth was -12.2% (active). For `CC(=O)OC(C(=O)O)c1ccccc1` (stereo not given), the growth was 104% (inactive).

From PubChem BioAssay (NCI)
